Measurements: PubChem BioAssay (NCI)
Compounds without any hit were thinned out: in the full panel of roughly 79,000, 15% have a hit. No stated cut-off is given here; in the data, active means growth inhibition above about 70%; inactive means the rest.

Legend:
[1] = NCI Yeast Anticancer Drug Screen. Data for the rad50 strain (AID 155);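 further: 0% = growth of vehicle-only cultures of the same strain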; details: S. cerevisiae rad50 strain growth inhibition; at 50.0 µM; hits give high values
Summary of the method: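 Genetically altered yeast (DNA repair pathway); compound treatment; growth inhibition vs vehicle ctrl.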

[2] = NCI Yeast Anticancer Drug Screen. Data for the mec2-1 strain (AID 157); details: S. cerevisiae mec2-1 strain, at 50.0 µM, hits give high values
Summary of the method: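 Yeast mec2-1 mutant treated with compound. Readout: growth inhibition vs vehicle controls.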

[3] = NCI Yeast Anticancer Drug Screen. Data for the sgs1 mgt1 strain (AID 161);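 further: 0% = growth of cultures given vehicle only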; details: S. cerevisiae sgs1 mgt1 strain, at 50.0 µM, hits give high values
Summary of the method: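 Inhibition of yeast growth, normalised to vehicle-treated controls, is reported for a strain bearing genetic alterations in DNA damage repair.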

[4] = NCI Yeast Anticancer Drug Screen. Data for the cln2 rad14 strain (AID 165);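 further: 0% = growth equal to vehicle treated cultures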; details: S. cerevisiae cln2 rad14 strain, at 50.0 µM, hits give high values
Summary of the method: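 cln2 rad14 yeast strain; compound exposure; growth inhibition read vs vehicle controls.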

[5] = NCI Yeast Anticancer Drug Screen. Data for the bub3 strain (AID 167); details: S. cerevisiae bub3 mutant strain, at 50.0 µM, hits give high values
Summary of the method: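 Yeast carrying a defined mutation is treated with each compound, and growth is compared with that of vehicle-exposed cells to give inhibition.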

[6] = NCI Yeast Anticancer Drug Screen. Data for the mlh1 rad18 strain (AID 175); details: S. cerevisiae mlh1 rad18 strain growth inhibition; at 50.0 µM; hits give high values
Summary of the method: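 Yeast w/ defined DNA-repair lesions; compound exposure; growth vs vehicle controls → % inhibition.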

Measured: growth inhibition

CCCC(=O)OC(C)COc1ccccc1 (stereo unspecified)
inactive: [1] 31.4% | [2] 5.8% | [3] 21.3% | [4] -21.4% | [5] 13.4% | [6] 22.4%

C[n+]1ccccc1C#N
inactive: [1] -17.2% | [2] -32.1% | [3] 0.55% | [4] 11.9% | [5] -43.4% | [6] -4.2%

c1ccc(-c2nc(-c3ccccn3)cc3ccccc23)cc1
inactive: [1] -2.05% | [2] -17.6% | [3] 10% | [4] 2.8% | [5] 5.4% | [6] 18.8%

CO/C(=N\N=C\c1ccc(OC)c(OC)c1)c1ccncc1
inactive: [1] -21.6% | [2] -37.9% | [3] -12.9% | [4] -7.75% | [5] -28.6% | [6] -40%

O=C1C(=O)N(c2ccc(Cl)cc2Cl)C(=O)C(=O)C1c1nc2ccccc2s1
inactive: [1] 43.1% | [2] 29.7% | [3] 4% | [4] 24.2% | [5] 25.6% | [6] 29%

O=C(CCCCCCCCC(=O)OCc1ccccc1)OCc1ccccc1
inactive: [1] 19.2% | [2] 2.55% | [3] 3.85% | [4] -24.2% | [5] 11.2% | [6] 41%

N=C(N)S/C=C/C(=O)O
inactive: [1] -18.8% | [2] -17.4% | [3] -20.5% | [4] -4.65% | [5] -13.8% | [6] -19.6%

CCOC(=O)c1c2ccc(/C=C/c3ccccc3)ccc-2c(C(=O)OCC)c1N
inactive: [1] -16.6% | [2] -7.25% | [3] -23.9% | [4] 10.6% | [5] -32% | [6] -22.6%

O=c1onc2n1-c1cc(Cl)ccc1C(=S)N1CSCC21 (stereo unspecified)
inactive: [1] 1% | [2] 8.15% | [3] 13.5% | [4] 5.4% | [5] 2.5% | [6] 11.6%

COc1ccc2c(c1)C(=O)[C@@](Nc1ccc(C=O)cc1)(OC)[C@@](OC)(c1ccc([N+](=O)[O-])cc1)O2
inactive: [1] 9.3% | [2] -3.05% | [3] 29.9% | [4] 2.3% | [5] -9.45% | [6] 12.4%

CCc1c(C)c(C#N)c(=S)n(C2OC(CO)C(O)C(O)C2O)c1C (stereo unspecified)
inactive: [1] -61.8% | [2] 3.95% | [3] -19.7% | [4] 9.4% | [5] 8.35% | [6] -4%

C/C(=N/C(=O)NN)c1ccc(Cl)cc1
inactive: [1] 34.2% | [2] -7.9% | [3] 42.9% | [4] 2.35% | [5] 37.2% | [6] 31.9%

CN1CCN(CN2C(=O)C3C4C=CC(C3C2=O)C2C(=O)N(CN3CCN(C)CC3)C(=O)C42)CC1 (stereo unspecified)
inactive: [1] 18.1% | [2] 5.95% | [3] 13.5% | [4] -0.85% | [5] 14.6% | [6] 16.9%

O=[N+]([O-])c1cc(O)ccc1O
inactive: [1] 5.4% | [2] 5.45% | [3] 0% | [4] -10.7% | [5] -1% | [6] 12%

CS1(=O)=NC(=O)C(N2C(=O)c3ccccc3C2=O)CC1 (stereo unspecified)
inactive: [1] 0.6% | [2] 4.9% | [3] -0.95% | [4] -17.4% | [5] 13.2% | [6] 5.5%

N=C1N=C(N)c2cc3c(cc21)SCCSCCCSCCS3
inactive: [1] 6.05% | [2] 1.95% | [3] 2.6% | [4] 9.15% | [5] 4.2% | [6] 30.4%

Cn1nc(-c2ccccc2)c(C(=O)/C=C/c2ccc(F)cc2)c(N2CCCCC2)c1=O
inactive: [1] 2.55% | [2] 8.55% | [3] -0.95% | [4] 28.2% | [5] 4.1% | [6] 10.2%

O=C(NC(=S)Nc1cccc2ccccc12)c1ccccc1F
inactive: [1] 30.9% | [2] 15.1% | [3] 37.1% | [4] 5.3% | [5] 44% | [6] 28.4%

CCN(CCO)CC(=O)c1ccc(Cl)c(Cl)c1
inactive: [1] 0.2% | [2] -12.5% | [3] -6.95% | [4] -13.8% | [5] 16.1% | [6] -0.9%

C=CCCC1CN2CCc3cc(OC)c(OC)cc3C2CC1=O (stereo unspecified)
inactive: [1] 15.3% | [2] 16.1% | [3] 10.6% | [4] -41.7% | [5] 28.4% | [6] 20.1%

CC1CCCCC1NC(=O)c1ccccc1 (stereo unspecified)
inactive: [1] -12% | [2] -10.6% | [3] -5.2% | [4] -34.8% | [5] -13.7% | [6] -3.1%
